Where a name gives a salt, the structure may show the parent alone.
test system: Saccharomyces cerevisiae BY4741 SeMeCo community; assay: z-score of subpopulation abundance vs DMSO median, subpopulation auxotrophic for HLUM; higher = larger share of this subpopulation than in DMSO controls; conditions: 10 µM; 24 h; SM minimal medium; subpopulation (auxotrophy): HLUM
Procedure: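 Fluorescent four-plasmid SeMeCo (self-establishing metabolically cooperating S. cerevisiae BY4741 community; plasmids pH-mRuby2, pL-mWasabi, pU-eCFP, pM-TagRFP657) was grown 24 h in minimal SM medium with each Selleck FDA-approved drug at 10 µM in 384-well plates. Cells were fixed and imaged by high-content confocal microscopy. For each auxotrophic subpopulation (and the prototroph), a z-score gives the deviation from the DMSO vehicle-control population median.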

| Structure (SMILES) | z-score of subpopulation abundance |
| --- | --- |
| COc1cc(NS(=O)(=O)c2ccc(N)cc2)nc(OC)n1 [SulfadiMethoxine sodium] | -0.21 |
| NC(=O)OCC(COC(N)=O)c1ccccc1 [Felbamate] | -0.68 |
| O=c1cc(-c2ccc(O)c(O)c2)oc2cc(O)cc(O)c12 [Luteolin] | -0.27 |
| CONC(=O)Nc1ccc(-c2sc3c(c2CN(C)C)c(=O)n(-c2ccc(OC)nn2)c(=O)n3Cc2c(F)cccc2F)cc1 [Relugolix] | 0.58 |
| CCN(CC)CCOCCOC(=O)C1(c2ccccc2)CCCC1 [Pentoxyverine Citrate] | -0.26 |
| COc1ccnc(C[S+]([O-])c2nc3cc(-n4cccc4)ccc3[nH]2)c1C (stereo not given) [Ilaprazole] | 0.68 |
| Cc1nccn1CC1CCc2c(c3ccccc3n2C)C1=O (stereo not given) [Ondansetron Hydrochloride Dihydrate] | -0.23 |
| O=C1CN(/N=C/c2ccc(-c3ccc([N+](=O)[O-])cc3)o2)C(=O)N1 [Dantrolene sodium] | 0.72 |
| c1ccc(C2CN3CCSC3=N2)cc1 (stereo not given) [Tetramisole HCl] | 0.92 |
| CC1=C[C@H]2C(=O)O[C@H]3C[C@@H](C/C=C(\C)C[C@@H](C)/C=C/C=C4\CO[C@H](/C1=N\O)[C@@]42O)O[C@@]1(CC[C@H](C)[C@@H](C)O1)C3.CC[C@H]1O[C@]2(CC[C@@H]1C)C[C@@H]1C[C@@H](C/C=C(\C)C[C@@H](C)/C=C/C=C3\CO[C@@H]4/C(=N\O)C(C)=C[C@@H](C(=O)O1)[C@]34O)O2 [Milbemycin Oxime] | -0.41 |
| CC(C)Cc1ccc(C(C)C(=O)O)cc1 (stereo not given) [Ibuprofen Lysine] | -1.27 |
| CO[C@@]1(NC(=O)C(C(=O)O)c2ccc(O)cc2)C(=O)N2C(C(=O)O)=C(CSc3nnnn3C)CO[C@@H]21 (stereo not given in full) [Latamoxef sodium] | 0.61 |
| Nc1c2c(nc3ccccc13)CCCC2 [Tacrine hydrochloride hydrate] | 0.45 |
| COc1ccc2cc([C@H](C)C(=O)O)ccc2c1 [Naproxen Sodium] | -0.52 |
| CC(C)[N+](C)(CCOC(=O)C1c2ccccc2Oc2ccccc21)C(C)C [Propantheline bromide] | -0.56 |
| CC1(C)S[C@@H]2[C@H](NC(=O)Cc3ccccc3)C(=O)N2[C@H]1C(=O)O [Benzylpenicillin potassium] | 0.88 |
| CO[C@H]1C[C@@H]2CC[C@@H](C)[C@@](O)(O2)C(=O)C(=O)N2CCCC[C@H]2C(=O)O[C@H]([C@H](C)C[C@@H]2CC[C@@H](OCCO)[C@H](OC)C2)CC(=O)[C@H](C)/C=C(\C)[C@@H](O)[C@@H](OC)C(=O)[C@H](C)C[C@H](C)/C=C/C=C/C=C/1C [Everolimus (RAD001)] | 24 |
| CCN(CC)CCNC(=O)c1cc(Cl)c(N)cc1OC [Metoclopramide HCl] | -0.49 |
| CC(C)c1nc(N(C)S(C)(=O)=O)nc(-c2ccc(F)cc2)c1/C=C/[C@@H](O)C[C@@H](O)CC(=O)O [Rosuvastatin] | 2.76 |
| COCCCN1CCC(NC(=O)c2cc(Cl)c(N)c3c2OCC3)CC1 [Prucalopride] | -0.34 |

| Structure (SMILES) | z-score of subpopulation abundance |
| --- | --- |
| O=C1Cc2cc(CCN3CCN(c4nsc5ccccc45)CC3)c(Cl)cc2N1 [Ziprasidone HCl] | 0.44 |
| CO/N=C(\C(=O)N[C@@H]1C(=O)N2C(C(=O)OCOC(=O)C(C)(C)C)=C(/C=C\c3scnc3C)CS[C@H]12)c1csc(N)n1 [Cefditoren Pivoxil] | 0.48 |
| C=CCN1CCCC1CNC(=O)c1cc2nn[nH]c2cc1OC (stereo not given) [Alizapride HCl] | 0.23 |
| NCC[C@H](O)C(=O)N[C@@H]1C[C@H](N)[C@@H](O[C@H]2O[C@H](CN)[C@@H](O)[C@H](O)[C@H]2O)[C@H](O)[C@H]1O[C@H]1O[C@H](CO)[C@@H](O)[C@H](N)[C@H]1O [Amikacin hydrate] | 0.15 |
| CN(C)CCC=C1c2ccccc2C=Cc2ccccc21 [Cyclobenzaprine HCl] | 0.14 |
| CO/N=C(\C(=O)N[C@@H]1C(=O)N2C(C(=O)O)=C(COC(C)=O)CS[C@H]12)c1csc(N)n1 [Cefotaxime sodium] | 0.47 |
| CCN(CC)CC#CCOC(=O)C(O)(c1ccccc1)C1CCCCC1 (stereo not given) [Oxybutynin] | 1 |
| CC(C)COCC(CN(Cc1ccccc1)c1ccccc1)N1CCCC1 (stereo not given) [Bepridil hydrochloride] | 2.72 |
| CCCSc1ccc2[nH]c(NC(=O)OC)nc2c1 [Albendazole] | 0.29 |
| OC(c1cc(C(F)(F)F)nc2c(C(F)(F)F)cccc12)C1CCCCN1 (stereo not given) [Mefloquine HCl] | 0.33 |
| C[C@]12CCC3=C4CCC(=O)C=C4CC[C@H]3[C@@H]1CC[C@@]2(O)CC#N [Dienogest] | -0.14 |
| O=c1c(-c2ccc(O)cc2)coc2c([C@@H]3O[C@H](CO)[C@@H](O)[C@H](O)[C@H]3O)c(O)ccc12 [Puerarin] | -0.33 |
| N#CC(c1ccc(Cl)cc1)c1c(Cl)cc(-n2ncc(=O)[nH]c2=O)cc1Cl (stereo not given) [Diclazuril] | 0.35 |
| CC[C@H]1OC(=O)[C@H](C)[C@@H](O[C@H]2C[C@@](C)(OC)[C@@H](O)[C@H](C)O2)[C@H](C)[C@@H](O[C@@H]2O[C@H](C)C[C@H](N(C)C)[C@H]2O)[C@](C)(O)C[C@@H](C)CN(C)[C@H](C)[C@@H](O)[C@]1(C)O [Azithromycin Dihydrate] | -0.18 |
| COc1ccc(C2CNC(=O)C2)cc1OC1CCCC1 (stereo not given) [Rolipram] | -0.71 |
| OCCOc1ccc(/C(=C(/CCCl)c2ccccc2)c2ccccc2)cc1 [Ospemifene] | -0.5 |
| CC[N+](CC)(CC)CCOc1cccc(OCC[N+](CC)(CC)CC)c1OCC[N+](CC)(CC)CC [Gallamine Triethiodide] | -0.08 |
| CN1C2CCC1CC(OC(=O)C(O)c1ccccc1)C2 (stereo not given) [Homatropine Bromide] | 0.14 |
| N[C@@H]1CN(c2c(F)cc3c(=O)c(C(=O)O)cn([C@@H]4C[C@@H]4F)c3c2Cl)CC12CC2 [Sitafloxacin Hydrate] | -0.03 |
| COc1ncnc(NS(=O)(=O)c2ccc(N)cc2)c1OC [Sulfadoxine] | 0.32 |
